The test system of assay [1] is Zika virus NS2B-NS3 protease (linked construct). Kind of assay: Primary screen NINDS Rhodamine qHTS for Zika virus inhibitors (AID 1347160). Note: nearly all actives have a fitted effect of over 55% in size. Summed up: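 Rhodamine110-peptide cleavage (1.5 µM substrate) by 25 nM linked NS2B-NS3 enzyme at pH 8.0 (Tris, Tween 20), after 15 min RT preincubation with compounds; 15-min fluorescence change normalized to controls and Hill-fitted.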
On the technique in general: In qHTS, concentration-response curves come from the screen itself.

Assay [2] has as its target Phospholipid hydroperoxide glutathione peroxidase GPX4 (Homo sapiens) (UniProt P36969). The assay can be described thus: Primary qHTS Assay for Inhibitors of Recombinant Selenoprotein Glutathione Peroxidase 4 (GPX4) (AID 1845192). Note: nearly all actives have a fitted effect of over 65% in size. The following applies: outcome: dose series up to 50 µM unless noted. In short, it runs like this: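 qHTS, GR-coupled: GPX4 200 nM + cpd 30 min RT → GSH 1 mM, NADPH 0.5 mM, GR 100 nM → CHP 0.5 mM start; fluor 340/450 at t0 and t15 min; no-enzyme wells as control.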

Assay [3] deals with Luciferin 4-monooxygenase (Photinus pyralis) (UniProt P08659). The assay can be described thus: Primary firefly luciferase (FLuc) qHTS assay for identification of artifact compounds. (AID 1845220). Note: nearly all actives have a fitted effect of over 60% in size. Summed up:
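In this counter-screen for luciferase artifacts, test compounds met substrate (10 uM each luciferin and ATP) before 10 nM enzyme started the reaction. Light output was measured 5 min later.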

Assay [4] can be described thus: Primary fluorescence-based thiol-reactive (MSTI) qHTS assay for identification of artifact compounds. (AID 1845221).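 Note: thiol-reactive compounds lower the probe fluorescence signal; nearly all actives have a fitted effect of over 65% in size.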 Summed up:
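qHTS titration of compound; 4 uM MSTI, PBS pH 7.4, 2% DMSO; 1 h RT, dark; fluorescence 525/598 nm; normalized to Acetyl-MSTI and MSTI; 4-parameter Hill fit.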

The subject of assay [5] is Nanoluciferase (engineered Oplophorus gracilirostris luciferase). The assay can be described thus: Primary Nanoluciferase (NLuc) qHTS assay for identification of artifact compounds. (AID 1845222).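 Note: NLuc secreted into diluted conditioned medium of S16 cells.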 In short, it runs like this: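 Using secreted nanoluciferase in S16 culture medium (0.22 um filtered, 1:55 dilution), compounds were preincubated 15 min at RT. Signal was generated with Nano-Glo reagent (1:100) over 5 min.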

Assay [6] is described as follows: Primary redox qHTS assay for identification of artifact compounds. (AID 1845223). In short, it runs like this:
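Redox-cycling detection via DTT (250 uM final) oxidation coupled to Amplex Red (25 uM)/HRP (250 mU/mL) in HBSS. 15 min preincubation plus 30 min after DTT, room temperature. Ex/Em 525/598 nm; 4-parameter Hill fit against DMSO and 10 uM DA3003.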

Assay [7] concerns C33A. Kind of assay: Primary qHTS to identify gynecologic anti-cancer compounds using libraries of approved drugs and bioactive compounds (AID 1345084). Note: nearly all actives have a fitted effect of over 55% in size. Note: potency is the fitted concentration of half-maximal effect. The following applies: Gynecologic cancer cell panel viability, ATPlite luminescence, 48 h; series mostly up to 57.5 µM. In short, it runs like this: (§1)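 Cells, 1,000 per well, were allowed to settle for 16 h at 37 C before compound addition. Five concentrations were tested for 48 h, and viability was read by ATPlite luminescence after 15 min at room temperature.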

For assay [8], the system named is CAOV3. The description is as above. The following applies: Gynecologic cancer cell panel viability, ATPlite luminescence, 48 h; series mostly up to 57.5 µM. Summed up: as §1
For orientation: Cellular ATP, detected with luciferase, serves as a proxy for viable cell number.

Assay [9] relates to CASKI. The assay is described as above. The following applies: Gynecologic cancer cell panel viability, ATPlite luminescence, 48 h; series mostly up to 57.5 µM. Summed up:
as §1

Assay [10] has as its system Es-2. The description is as above. As to conditions: Gynecologic cancer cell panel viability, ATPlite luminescence, 48 h; series mostly up to 57.5 µM. In short, it runs like this:
as §1

Assay [11] relates to HeLa. The description is as above. The following applies: Gynecologic cancer cell panel viability, ATPlite luminescence, 48 h; series mostly up to 57.5 µM. In short, it runs like this: as §1
Assay [12] relates to Hek293T. The description is as above. The following applies: Gynecologic cancer cell panel viability, ATPlite luminescence, 48 h, control line for the selectivity index; series mostly up to 57.5 µM. In short, it runs like this:
as §1

Assay [13] relates to JEG-3. The description is as above. As to conditions: Gynecologic cancer cell panel viability, ATPlite luminescence, 48 h; series mostly up to 57.5 µM. In short, it runs like this: as §1
In assay [14] the test system is OV90. The description is as above. The following applies: Gynecologic cancer cell panel viability, ATPlite luminescence, 48 h; series mostly up to 57.5 µM. In short, it runs like this:
as §1

Assay [15] deals with Tov-21-G. The assay is described as above. The following applies: Gynecologic cancer cell panel viability, ATPlite luminescence, 48 h; series mostly up to 57.5 µM. In short, it runs like this:
as §1

Assay [16] deals with Calcium and integrin-binding protein 1 (Homo sapiens) (UniProt Q99828). Kind of assay: Primary qHTS for Identification of Calcium Integrin Binding Protein 1 (CIB1) Competitor (AID 1508620).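 Note: GST tagged CIB1 binding a fluorescein labelled alphaIIb integrin peptide tracer; top concentration of the series differs between compounds.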 Summed up: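 Fluorescence polarization competition: CIB1-GST (1 uM final) preincubated with compound 15 min at room temperature, then FITC-labeled alphaIIb peptide (100 nM final) added for another 15 min. Polarization read at Ex 480/Em 540.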

The nature of assay [17]: Primary qHTS for inhibitors of nuclear receptor binding SET domain protein 2 (NSD2) in an isogenic RCH-ACV NSD2 p.E1099K mutant (9B) (AID 1645876). Note: potency is the fitted concentration of half-maximal effect; nearly all actives have a fitted effect of over 70% in size.
The nature of assay [18]: Primary qHTS for inhibitors of nuclear receptor binding SET domain protein 2 (NSD2) in an RCH-ACV wild type WT cells (2C) (AID 1645877). Note: potency is the fitted concentration of half-maximal effect; nearly all actives have a fitted effect of over 70% in size.
For assay [19], the target named is Glutathione peroxidase 1 (Homo sapiens) (UniProt P07203). Kind of assay: Primary qHTS Assay for Inhibitors of Recombinant Selenoprotein Glutathione Peroxidase 1 (GPX1) (AID 1845191). Note: nearly all actives have a fitted effect of over 65% in size. In short, it runs like this:
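GPX1 10 nM, GR 100 nM, GSH 1 mM, NADPH 0.5 mM, CHP 0.5 mM (final). 30-min cpd preincubation, RT. Ex340/Em450 read t=0, t=15 min.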

For assay [20], the system named is Tov112D. The assay can be described thus: Primary qHTS to identify gynecologic anti-cancer compounds using libraries of approved drugs and bioactive compounds (AID 1345084). Note: nearly all actives have a fitted effect of over 55% in size. Note: potency is the fitted concentration of half-maximal effect. As to conditions: Gynecologic cancer cell panel viability, ATPlite luminescence, 48 h; series mostly up to 57.5 µM. Summed up: as §1

The structures appear in SMILES notation. Unmarked numbers belong to inactive results. Inconclusive results are not listed. The source made the active and inactive calls. Calls come from the whole dose curve; as a rule, active = well fitted curve in the direction sought with a large enough effect; inconclusive = small, poorly fitted or top-dose-only effect, or another doubt; inactive = no such curve, though single readings can be large; an effect the other way counts as inactive or inconclusive.

Chain of Phospholipid hydroperoxide glutathione peroxidase GPX4 (Homo sapiens) (P36969 whole entry, looked up): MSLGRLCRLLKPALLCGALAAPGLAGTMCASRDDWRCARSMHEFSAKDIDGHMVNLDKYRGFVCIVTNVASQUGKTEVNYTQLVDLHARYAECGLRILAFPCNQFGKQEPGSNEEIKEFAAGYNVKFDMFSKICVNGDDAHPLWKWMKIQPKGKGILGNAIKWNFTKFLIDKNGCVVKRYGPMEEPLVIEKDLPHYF
Chain of Glutathione peroxidase 1 (Homo sapiens) (P07203 whole entry, looked up): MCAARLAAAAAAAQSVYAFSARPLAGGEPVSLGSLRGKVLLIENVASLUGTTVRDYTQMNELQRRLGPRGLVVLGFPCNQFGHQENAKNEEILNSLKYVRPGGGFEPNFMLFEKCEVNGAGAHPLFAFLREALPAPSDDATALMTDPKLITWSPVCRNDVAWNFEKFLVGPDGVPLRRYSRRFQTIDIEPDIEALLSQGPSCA
Chain of Calcium and integrin-binding protein 1 (Homo sapiens) (Q99828 whole entry, looked up): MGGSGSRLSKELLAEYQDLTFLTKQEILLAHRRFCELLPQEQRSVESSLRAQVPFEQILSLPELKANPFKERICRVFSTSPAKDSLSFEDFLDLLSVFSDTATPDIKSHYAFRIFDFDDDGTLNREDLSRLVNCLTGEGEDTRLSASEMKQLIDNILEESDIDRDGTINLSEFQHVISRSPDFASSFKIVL

Regarding `C/C=C(/COC(=O)/C(C)=C/C)C(=O)OC/C=C/c1ccc(OC)cc1`, the Potency entry in assay [1], in [2], in [3], in [4], in [5] and in assay [6] was “inactive” throughout. The Potency result in [7], in assay [8], in assay [9], in assay [10], in [11] and in [12] was “inactive” throughout. In addition, the Potency entry in assay [13], in [14] and in assay [15] was “inactive” throughout.

With `CC1OC2OC3C(OCC(O)C3O)OC(=O)C34CCC(C)(C)CC3C3=CCC5C6(C)CC(O)C(OC7OC(CO)C(O)C(O)C7OC7OCC(OC(=O)CC(C)(O)CC(=O)OC1C(OC1OCC(O)C(O)C1O)C2O)C(O)C7O)C(C)(CO)C6CCC5(C)C3(C)CC4O` (stereo not drawn), the Potency entry in assay [1], in assay [19], in [2], in assay [3], in [4] and in assay [5] was “inactive” each time. The Potency entry in [13] is “inactive”. The result in [16] was inactive. Also, the Potency in assay [17] is 2.52 µM (active); in assay [18] it was 3.17 µM (active); in assay [14], 10 µM (active).

As for `N#Cc1c[nH]c2c(C(=O)N3CCN(CCc4ccc(F)cc4)CC3)cccc12`, the result in [16] was inactive. The Potency entry in assay [19], in assay [3], in assay [4], in [5], in assay [6] and in [7] was “inactive” in each case. For the same compound, the Potency result in assay [8], in assay [9], in [10], in assay [11], in [12] and in [13] was “inactive” each time. In addition, the Potency result in assay [14], in assay [15] and in assay [20] was “inactive” each time.

For the compound `COc1ccc(C(=O)N(CCC(C)C)Cc2nc(C)c(C)n2Cc2ccccc2C)c(OC)c1`, the Potency entry in assay [1], in assay [19], in [2], in assay [3], in assay [5] and in assay [6] was “inactive” throughout. In addition, the Potency entry in assay [7], in assay [8], in [9], in [10], in [11] and in [12] was “inactive” throughout. Also, the Potency result in assay [13], in [14], in assay [15] and in [20] was “inactive” in each case. In addition, the Potency in [17] and in assay [18] was 11.5 µM (active) throughout.

As for `COc1cccc(CNC(=O)Nc2nc(-c3ccncc3)cs2)c1`, the Potency entry in [1], in [19], in [2], in [3], in assay [4] and in [5] was “inactive” each time. For the same compound, the Potency result in [6], in assay [7], in [8], in [9], in assay [10] and in [12] was “inactive” throughout. The Potency entry in assay [13], in assay [14], in [15] and in assay [20] was “inactive” in each case. Besides, the result in assay [16] was inactive. Besides, the Potency in [17] is 7.28 µM (active); in assay [18] it was 1.63 µM (active).

Regarding `CN(CCCNC(=O)c1ccc2nc3c(c(Cl)c2c1)CCCC3)Cc1ccccc1`, the Potency entry in assay [1], in assay [19], in [3], in [4], in [5] and in assay [6] was “inactive” in each case. Further, the Potency result in [7], in assay [8], in assay [9], in assay [10], in [11] and in assay [12] was “inactive” in each case. Further, the Potency entry in [13], in [14], in assay [15] and in assay [20] was “inactive” each time. Also, in assay [16], the outcome was inactive. In addition, the Potency in assay [17] is 12.9 µM (active); in [18], 8.17 µM (active).
